Data as given in PubChem BioAssay (Tox21).
“And” between values parts separate entries of the source, which are not always exact repeats. Equal entries are not always repeated. Inconclusive results are not listed. A call without a number means that no potency is given here. Some structures have more than one record in an assay (separate samples or runs), and their calls can disagree. The source made the active and inactive calls. Calls follow the shape of the full dose curve.

Experiment: Nuclear factor erythroid 2-related factor 2/antioxidant responsive element (Nrf2/ARE) small molecule agonists: luciferase reporter gene qHTS assay in human keratinocytes (AID 1919969); also: nearly all actives have a fitted effect of over 35% in size
Conditions: KeratinoSens HaCaT ARE-luciferase, luminescence, 24 h; series mostly up to 92.4 µM
Source text: National Center for Advancing Translational Sciences [NCATS]
Division of Preclinical Innovation [DPI]
U.S. Environmental Protection Agency [EPA]
National Institutes of Environmental Health Sciences [NIEHS]
National Toxicology Program [NTP]
U.S. Food and Drug Administration [FDA]
Oxidative stress has been implicated in the pathogenesis of a variety of diseases ranging from cancer to neurodegeneration. The antioxidant response element (ARE) signaling pathway plays an important role in the amelioration of oxidative stress. The KeratinoSens (Givaudan, Switzerland) is an in vitro test method which quantifies luciferase induction as a measure of activation of Keap1-Nrf2-antioxidationt/electrophile response element (ARE) dependant pathway in HaCaT human keratinocytes stably transfected with a selectable plasmid. The KeratinoSens assay is a cell-based assay with a reporter cell line to detect potential skin sensitizers by their ability to induce the Nrf2/ARE-response. The activation of the report gene under culture conditions can be detected by ONE-Glo Luciferase Assay System (Promega, Madison, WI). This cell line has been used to screen the Tox21 10K compound library to identify agonists that induce oxidative stress. The cytotoxicity of the Tox21 compound library against the KS-ARE cell line was tested in parallel by measuring the cell viability using CellTiter- Fluor assay system (Promega, Madison, WI) in the same wells.
HaCaT derived cell line KeratinoSens were dispensed at 1,500 cells/5uL/well in 1536-well white wall/solid bottom plates using a Multidrop Combi (ThermoFisher Scientific, Waltham, MA) dispenser. After the assay plates were incubated at 37 C/5% CO2 for 5 h, 23 nL of compounds dissolved in DMSO, positive controls or DMSO only was transferred to the assay plate by a pintool workstation (Kalypsys, San Diego, CA). The plates were incubated at 37 C/5% CO2 for 23 h, followed by addition of 1uL/well of CellTiter-Fluor reagent into the assay plates using a Flying Reagent Dispenser (Aurora Discovery, San Diego, CA) for cell viability readout that measures cytotoxicity. After 1 h incubation at 37 C/5% CO2 the fluorescence intensity was measured using a ViewLux (PerkinElmer, Shelton, CT) plate reader. Then 4uL/well of One-Glo were added using a Flying Reagent Dispenser. After the plates were incubated at room temperature for 30 min, the luminescence intensity in the assay plates was measured using ViewLux plate reader.
Potency is read from the fitted curve at half-maximal effect.

| SMILES | Potency |
| --- | --- |
| S=c1nc[nH]c2nc[nH]c12 | inactive |
| c1ccc(OCCOc2ccccc2)cc1 | inactive |
| ClC1=C(Cl)C(Cl)(Cl)C(Cl)=C1Cl | inactive and 61.1 µM (active) |
| Cc1ccc(Cl)cc1 | inactive |
| C[C@]12CC[C@@H]3c4ccc(O)cc4CC[C@H]3[C@@H]1CC[C@H]2O | inactive |
| O=[N+]([O-])c1cc(C(F)(F)F)ccc1Cl | inactive |
| C=CCOC(=O)CC(C)C | inactive |
| Brc1ccc(Oc2ccc(Br)cc2)cc1 | inactive |
| CCCC(O)C(CC)CO (stereo not given) | inactive |
| CC(=O)Oc1c(C)c(C)c2c(c1C)CC[C@@](C)(CCC[C@H](C)CCC[C@H](C)CCCC(C)C)O2 | inactive |
| O=C1CCC(N2C(=O)c3ccccc3C2=O)C(=O)N1 (stereo not given) | inactive |
| CCCOCC(C)O (stereo not given) | inactive |
| CCC(O)OC(O)CC (stereo not given) | inactive |
| COC(=O)CCCC(=O)OC | inactive |
| CCCCC(CC)COC(=O)CS (stereo not given) | inactive |
| CCOCC(=O)O | inactive |
| CC(=O)Oc1ccccc1C(=O)O | inactive |
| CCCCOC(=O)CCCCCCCCC(=O)OCCCC | inactive |
| CCc1nc(N)nc(N)c1-c1ccc(Cl)cc1 | inactive |
| CC(=O)OCCOC(C)=O | inactive |

| SMILES | Potency |
| --- | --- |
| Nc1cc(Cl)c(-c2cc(Cl)c(N)cc2Cl)cc1Cl | 3.06 µM (active) and inactive |
| C=C(C)C(=O)OCCCCCCCCCCCC | inactive |
| C=C(C)C(=O)OCC(C)O (stereo not given) | inactive |
| O=C(O)c1cccc(C(=O)O)c1 | inactive |
| Cc1nnc(NS(=O)(=O)c2ccc(N)cc2)s1 | inactive |
| CC(=O)Nc1ccccc1 | inactive |
| CC(C)Cc1ccccc1 | inactive |
| Cc1ccc(C(C)C)cc1 | inactive |
| c1cnc2c(c1)ccc1cccnc12 | 9.69 µM (active) |
| C=CC(=O)OCCCCCCCC(C)C | inactive |
| CCCCCCCCCCC(CO)CCCCCCCC (stereo not given) | inactive |
| O=C(O)Cc1c[nH]c2ccccc12 | inactive |
| CCOc1ccc(NC(C)=O)cc1 | inactive |
| Fc1ccc(Br)cc1 | inactive |
| COc1cc(NC(=O)CC(C)=O)c(OC)cc1Cl | inactive |
| CC(=O)c1ccc(S(=O)(=O)NC(=O)NC2CCCCC2)cc1 | inactive |
| CC1(C)OC(=O)NC1=O | inactive |
| CCCCC(CC)COC(=O)/C=C\C(=O)OCC(CC)CCCC (stereo not given) | inactive |
| NC1CCCCC1 | inactive |
| CC(O)C(=O)O (stereo not given) | inactive |
